Measured values: the supplement of paper PMC10127200
Counter-ions that a name gives are not always drawn.

What was measured:
Test in all cases: Euclidean distance of Cell Painting phenotypic profile (signed KS, 77 features) to DMSO centroid (dimensionless distance); 5 or 10 uM (library dependent); higher = stronger phenotypic change vs DMSO (phenoactivity)
Settings in all cases: 48 h
786-O = system: 786-O
Method in brief: (§1)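 Five cancer lines and a healthy fibroblast line received library compounds at 10 or 5 uM (library-dependent, 0.1% DMSO final) for 48 h. Stained cells were imaged confocally at 20X (9 fields/well). Harmony extracted 77 features, each scored as a signed Kolmogorov-Smirnov statistic against same-plate vehicle wells. Profiles were plate-position corrected, correlation-weighted and replicate-averaged at the top dose. Phenoactivity is the Euclidean distance from each profile to the median vehicle profile.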

A549 = system: A549
Method in brief: as §1

DU145 = system: DU145
Method in brief: as §1

FB = system: FB
Method in brief: as §1

HEPG2 = system: HEPG2
Method in brief: as §1

OVCAR4 = system: OVCAR4
Method in brief: as §1

Compound | Euclidean distance (786-O) | Euclidean distance (A549) | Euclidean distance (DU145) | Euclidean distance (FB) | Euclidean distance (HEPG2) | Euclidean distance (OVCAR4)
CN(C)CC(c1ccc(O)cc1)C1(O)CCCCC1 (stereo not given) [Desvenlafaxine] | 0.678 | 0.707 | 0.899 | 0.932 | 0.34 | 1.95
O=C(/C=C\n1cnc(-c2cc(C(F)(F)F)cc(C(F)(F)F)c2)n1)NNc1cnccn1 | 2.36 | 3.91 | 2.72 | 3.85 | 2.34 | 3.83
COc1ccc(-c2cc(=O)c3c(O)c(OC)c(O)cc3o2)cc1OC [Eupatilin] | 1.61 | 1.04 | 1.76 | 1.51 | 1.35 | 0.872
CC(C)C[C@H](NC(=O)CNC(=O)c1cc(Cl)ccc1Cl)B(O)O | 5.04 | 3.61 | 5.19 | 3.83 | 4.44 | 4.31
CNCc1ccc(-c2[nH]c3cc(F)cc4c3c2CCNC4=O)cc1 | 1.61 | 1.12 | 0.651 | 1.66 | 1.33 | 1.23
CC[C@@H]1C(=O)N(C)c2cnc(Nc3ccc(C(=O)NC4CCN(C)CC4)cc3OC)nc2N1C1CCCC1 | 3.46 | 3.75 | 3.25 | 3.72 | 2.48 | 3.25
CCOC(=O)[C@@H](N)Cc1ccc(-c2cc(O[C@H](c3ccc(Cl)cc3-n3ccc(C)n3)C(F)(F)F)nc(N)n2)cc1 [Telotristat Etiprate (LX 1606 Hippurate)] | 3.69 | 1.52 | 2.43 | 2.23 | 1.13 | 1.3
CC/C(=C(\c1ccc(O)cc1)c1ccc(OCCNC)cc1)c1ccccc1 [Endoxifen HCl] | 4.21 | 3.39 | 2.59 | 3.3 | 4.86 | 3.32
OCCN1CCN(CCCN2c3ccccc3Sc3ccc(C(F)(F)F)cc32)CC1 [Fluphenazine dihydrochloride] | 1.98 | 2.27 | 1.87 | 2.76 | 2.66 | 1.77
CC(C)(C)NC(=O)N[C@H](C(=O)N1C[C@H]2[C@@H]([C@H]1C(=O)NC(CC1CCC1)C(=O)C(N)=O)C2(C)C)C(C)(C)C (stereo not given in full) [Boceprevir] | 1.48 | 0.973 | 1.59 | 1.13 | 0.545 | 1.45
Cn1cc(/C=C/C(=O)c2cccc(F)c2)cc1/C=C/C(=O)NO | 1.27 | 1.61 | 0.756 | 1.27 | 0.359 | 0.539
COC(=O)N[C@H](C(=O)N1CCC[C@H]1C(=O)Nc1ccc([C@@H]2CC[C@@H](c3ccc(NC(=O)[C@@H]4CCCN4C(=O)[C@@H](NC(=O)OC)C(C)C)cc3)N2c2ccc(C(C)(C)C)cc2)cc1)C(C)C [Ombitasvir (ABT-267)] | 1.9 | 1.76 | 1.29 | 1.1 | 1.24 | 1.26
CCc1nc2c(C)cc(N3CCN(CC(=O)N4CC(O)C4)CC3)cn2c1N(C)c1nc(-c2ccc(F)cc2)c(C#N)s1 [Ziritaxestat (GLPG1690)] | 1.57 | 1.31 | 0.685 | 2.02 | 1.42 | 1.68
O=C(O)CSc1nnc(Br)n1-c1ccc(C2CC2)c2ccccc12 [Lesinurad] | 0.529 | 0.673 | 0.762 | 0.983 | 1.61 | 0.826
COc1ccccc1O [Guaiacol] | 0.884 | 0.854 | 0.891 | 1.19 | 0.511 | 1.43
CS(=O)(=O)CCNCc1ccc(-c2ccc3ncnc(Nc4ccc(OCc5cccc(F)c5)c(Cl)c4)c3c2)o1 [Lapatinib ditosylate monohydrate] | 4.93 | 3.12 | 2.25 | 2.59 | 3.3 | 3.37
O=C(O)C(Cc1c[nH]c2ccccc12)N1C(=O)c2ccccc2C1=O (stereo not given) | 0.991 | 0.979 | 0.681 | 0.852 | 0.417 | 0.641
C[C@H](N[C@@H](CCc1ccccc1)C(=O)O)C(=O)N1CCC[C@H]1C(=O)O [Enalaprilat Dihydrate] | 1.22 | 1.17 | 0.803 | 0.927 | 0.793 | 1
CCN(Cc1ccncc1)C(=O)C(CO)c1ccccc1 (stereo not given) [Tropicamide] | 1.11 | 1.27 | 1.8 | 1.01 | 0.684 | 1.3
Cc1[nH]c2ccccc2c1CCNC(=O)c1cccs1 | 0.729 | 2.31 | 0.821 | 0.779 | 0.553 | 1.45
CNC(CC(=O)O)C(=O)O [NMDA (N-Methyl-D-aspartic acid)] | 0.691 | 1.26 | 0.677 | 0.867 | 0.901 | 0.706
CCOC(=O)C1=C[C@]2(CC)CCCN3CCc4c(n1c1ccccc41)[C@@H]32 [Vinpocetine] | 1.12 | 0.68 | 0.699 | 0.994 | 0.98 | 1.81
OCCN(CCO)c1nc(N2CCCCC2)c2nc(N(CCO)CCO)nc(N3CCCCC3)c2n1 [Dipyridamole] | 1.24 | 0.954 | 1.33 | 0.963 | 0.833 | 0.968
Cn1c(=O)c2c(ncn2CC(O)CO)n(C)c1=O (stereo not given) [Dyphylline] | 1.02 | 0.909 | 0.59 | 1.07 | 1.05 | 1.59
Cc1cc(C(C)(C)C)c(O)c(C(C)(C)C)c1 [Butylated hydroxytoluene] | 0.873 | 0.945 | 0.885 | 0.657 | 1.03 | 0.752
